# Data: paper PMC12136788
# In all, about 5,800 sequences were measured (“enrichment r”: median about 0.68, highest 2% from about 11 on). A selection follows.
# T1: UNK ZnF1-6 (called full-length) (human, UniProt Q9C0B0 30-357)
# T1 sequence: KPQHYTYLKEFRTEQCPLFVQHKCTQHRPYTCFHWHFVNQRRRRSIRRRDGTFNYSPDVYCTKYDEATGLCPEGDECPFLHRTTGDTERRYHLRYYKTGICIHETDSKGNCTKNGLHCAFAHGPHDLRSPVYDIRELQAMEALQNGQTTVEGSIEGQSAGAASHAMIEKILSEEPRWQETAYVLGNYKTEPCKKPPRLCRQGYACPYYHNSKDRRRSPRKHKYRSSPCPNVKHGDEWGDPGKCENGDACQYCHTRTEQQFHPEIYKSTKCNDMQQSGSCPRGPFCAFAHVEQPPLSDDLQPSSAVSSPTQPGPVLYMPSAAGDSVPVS
# B1: chr15:63774837:63774950:-|CDS|ENSG00000103657|unk|FALSE|unique (ssRNA)
# RNA: GGGAGUUCUACAGUCCGACGAUCGUAACAACAUUUCUUAAAGGAGUCACUAUUCCUAAUUCUGGGGCAGACACUUUAGGUCGUAGAUUAGCUUCUGAGUUGCUGCUUGGUUUGGCAGCUCAACGAGGCUCAUUGCGAUAUCUUCAACAGAGGAUUGAGCAUCA
# B2: chr12:68660398:68660499:+|3pUTR|ENSG00000127314|msi1|total|mutant (ssRNA)
# RNA: GGGAGUUCUACAGUCCGACGAUCUUGAGGUGGCCAAAUGUAAACUAAAAGCCUUAAUUAAAGUGGUGCAAUUUUGUAUAACUCCGCAUCAGCCGUUCAAUAAAUUUGGAUUGCCAUGCAAGGGCUUGCAUUAUAAUUACUUGCCAACAGAGGAUUGAGCAUCA
# B3: chr5:103029089:103029184:+|3pUTR|ENSG00000145730|msi1_unk|FALSE|overlapping (ssRNA)
# RNA: GGGAGUUCUACAGUCCGACGAUCAACCAAGCUUUGAUUUAGAUUGAGUAAGAUUUACCCAGAAUGUCAGAUUCCUUUCCCUUUAGCACGUUUAAAGUUCUGUGUAUUUAAUUGUAAACUGUACUAGUCUGUGUGGGACUGUACCAACAGAGGAUUGAGCAUCA
# B4: chr2:32415436:32415554:+|CDS|ENSG00000115760|unk|FALSE|unique (ssRNA)
# RNA: GGGAGUUCUACAGUCCGACGAUCUGGGACUUUGGUUCAGUGCUUGAGGCUGCCAAAGUUUGCAGAGGAGGAGAAUCUUUGUAUAGACUCAAUAACUCCUUGUGCUGACGGAAUUCAUUUGUUGGUAGGACUGCGGACAUGCCCCAACAGAGGAUUGAGCAUCA
# B5: chr1:43978039:43978149:+|3pUTR|ENSG00000117410|unk|total|mutant (ssRNA)
# RNA: GGGAGUUCUACAGUCCGACGAUCGGCCGUGCCUCACUUUUAUUUAUUGCUGGUUUUCCUGGGACAGCUGGAGCUGUGUCCCUCCGCCUUUCAGAGGCUUGGUGUUCAGGGCCCUCCCUGCACUCCCCUCUUGCUGCGUGUUGACAACAGAGGAUUGAGCAUCA
# B6: ENSG00000107863:be:win_5401|CDS|ENSG00000107863|bound_else_gene|NA|bound_elsewhere_windowed (ssRNA)
# RNA: GGGAGUUCUACAGUCCGACGAUCAGACAUACACUAGGAGGGCACAGAGAUGCUACCGAAAUCAGCGUUUUGAAUUUUUGGAAAGUGCAUGAGCAGAGCGGGGAGAGAGAAUCUGAACUUUCAGCUGUAAACCGGUUAAAACCACAACAGAGGAUUGAGCAUCA
# B7: ENSG00000156976:stop:overlap|stop_codon|ENSG00000156976|stop_codon|NA|stop_codon (ssRNA)
# RNA: GGGAGUUCUACAGUCCGACGAUCCUUUGGUUAUAAAUUAUGAUCUACCUACCAAUCGUGAAAACUAUAUUCACAGGAGUCGAUAGCAGCAGUUGGUGACGAGAUGGCACUCAGAAACGGCGUUGACGUAAUUUAGGACGUGGACAACAGAGGAUUGAGCAUCA
# B8: chr2:159967538:159967678:-|CDS|ENSG00000153246|control|control|control (ssRNA)
# RNA: GGGAGUUCUACAGUCCGACGAUCUAGUGAAGAGUGUUCAGUUUCUAUGCCUAGUAUCUGUAAGCGAAAAAAGGUUUGGCUCAUAGAGAAAAAGAAAGAUACACCAAAACAACAUGGAACGUGUCCCAAAGGAUGGCUAUAUUUCAACAGAGGAUUGAGCAUCA
# B9: ENSG00000187498:stop:overlap|stop_codon|ENSG00000187498|stop_codon|NA|stop_codon (ssRNA)
# RNA: GGGAGUUCUACAGUCCGACGAUCAGGUGAACCGGGACCUCCUGGAUUGCCAGGCUCCGUGGGGUCUCCAGGAGUUCCAGGAAUAGGCCCCCCUGGAGCUAGGGGUCCCCCUGGAGGACAGGGACCACCGGGGUUGUCAGGCCCCAACAGAGGAUUGAGCAUCA
# B10: chr10:71816642:71816777:-|3pUTR|ENSG00000197746|msi1_unk|total|mutant (ssRNA)
# RNA: GGGAGUUCUACAGUCCGACGAUCUUGUUUGGGGUUCUGUGGGUUUGGGUGGGAAGAGGGCCAUCUGCCUGAAUGUAACCUGCCCGCUCUCCGAAGGCCCUGCGGGCCUGGCUUGUGUGAGCGUGUGGACAGUGGUGGCCGCGCCAACAGAGGAUUGAGCAUCA
# B11: chr20:35276351:35277713:-|three_prime_utr|ENSG00000126005|control|control|control (ssRNA)
# RNA: GGGAGUUCUACAGUCCGACGAUCCUCCUCUCCCCACGUCCCUGCGUCUCUUACACCCCCUCCCACCCGAGGCUCCCCAGAGAUAGCAGAGAAUUCGAAGAGGUCGCCGGGGACUGGAAAGAAGUCCCGGCAGGGCCGCCUUCGCAACAGAGGAUUGAGCAUCA
# B12: chr2:42328916:42329027:+|CDS|ENSG00000143924|unk|FALSE|unique (ssRNA)
# RNA: GGGAGUUCUACAGUCCGACGAUCAGAAGGAUCUGAUGGGACAGAUAUCAAUGCACUGGUGCGAUCCCACAAUAGAAAGGUGAUAGCUGUUGCCGAUGACUUUUGUAAAGUCCAUCUGUUUCAGUAUCCCUGCUCCAAAGCAAACAACAGAGGAUUGAGCAUCA
# B13: chr1:28742582:28742694:+|CDS|ENSG00000198492|unk|FALSE|bound_elsewhere (ssRNA)
# RNA: GGGAGUUCUACAGUCCGACGAUCAGCAACGGAGAGCCCCACUUCCUACCAGAUGCAAUGUUUGGGCAACCAGGAGCCCUAGGUAGCACUCCAUUUCUUGGUCAGCAUGGUUUUAAUUUCUUUCCCAGUGGGAUUGACUUCUCACAACAGAGGAUUGAGCAUCA
# B14: chr1:235182574:235182675:-|CDS|ENSG00000054267|unk|FALSE|unique (ssRNA)
# RNA: GGGAGUUCUACAGUCCGACGAUCUUUGACCAACAACAGAAAUGAUCUUAUUUCAAAGGAGGAACAGAACAGUUCAUCUUUGCUAGAAGAAAACAAAGUUCAUGCAGAUUUGGUAAUAUCCAAACCAGUGUCAAAAUCUCCAGACAACAGAGGAUUGAGCAUCA
# B15: chr14:81473690:81473791:-|3pUTR|ENSG00000071537|msi1|total|mutant (ssRNA)
# RNA: GGGAGUUCUACAGUCCGACGAUCCAGUGUUUUGGAAGUAUGCAUGCAGGCCUAUAAAUGAAAAACACAAUUCUUUAUGUGUACCGCAUGUGUAUUAAUGUCUAACUACAUACGCAAAAACUUCCUUUACAGAGGUUCGGACUACAACAGAGGAUUGAGCAUCA
# B16: chr3:124966548:124966651:-|3pUTR|ENSG00000173706|unk|FALSE|bound_elsewhere (ssRNA)
# RNA: GGGAGUUCUACAGUCCGACGAUCAGGAAGAAUGCAAAGUUCAGUAUUUCAAUACUUUGUAUUUUACUUGAAAUUACCCUUAGUAGCAUCUUUUUUUUCCUGUCUGAAAGCUUUUGUGUGGAUGAGAAGGGACAUUUCAUUUCCCAACAGAGGAUUGAGCAUCA
# B17: chr1:225419324:225419425:-|CDS|ENSG00000143815|msi1|FALSE|unique (ssRNA)
# RNA: GGGAGUUCUACAGUCCGACGAUCUUACAUAGCAACACAGUAUAGCCUUCGUCCAAGAAGAGAAGAAGUCAAAUUAAAAGAAAUAGAUUCUAAGGAAGAAAAAUACGUUGCAAAAGAACUGGCAGUGAGAACCUUUGAAGUGACCAACAGAGGAUUGAGCAUCA
# B18: chr16:18841627:18841728:-|CDS|ENSG00000157106|msi1|FALSE|bound_elsewhere (ssRNA)
# RNA: GGGAGUUCUACAGUCCGACGAUCUACAAUUAAUCGCCAAGAAACACCCCGGUUCCAUGCUCGACACUAUUCUGUAACACCACUAGGAACAAGAUCAGGACUAAUCCAGUGGGUAGAUGGAGCCACACCCUUAUUUGGUCUUUACAACAGAGGAUUGAGCAUCA
# Biological target: T1, UNK ZnF1-6 (called full-length)
# Test: nsRBNS (natural sequence RNA bind-n-seq); RBNS binding buffer (assumed for nsRBNS): 25 mM Tris pH 7.5, 150 mM KCl, 3 mM MgCl2, 0.01% Triton X-100, 500 ug/ml BSA, 20 U/ml SUPERase-In, 4 C; UNK is unkempt and MSI1 is Musashi-1; names of the RNAs are library labels; protein concentration not given here; high values mean tight binding
row,Binder,binding signal
1,B1,0.542 enrichment R
2,B2,0.352 enrichment R
3,B3,1.16 enrichment R
4,B4,0.624 enrichment R
5,B5,0.779 enrichment R
6,B6,0.693 enrichment R
7,B7,0.52 enrichment R
8,B8,0.378 enrichment R
9,B9,0.745 enrichment R
10,B10,0.901 enrichment R
11,B11,0.869 enrichment R
12,B12,0.424 enrichment R
13,B13,0.665 enrichment R
14,B14,0.258 enrichment R
15,B15,0.563 enrichment R
16,B16,1.1 enrichment R
17,B17,0.538 enrichment R
18,B18,0.869 enrichment R
